Most compounds without a hit are left out; they make up all but 8.9% or so of the library.
Htt clearance: mutant huntingtin protein clearance; hit rate 0.42% among 47,000; HeLa Exon1htt(103Q)mCFP, aggregate imaging; zero = plate's median compound well; inhibition, % at 1.5 µM;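 active means inhibition of aggregate fluorescence above about 70%, also judged a hit by eye on the cell image, limit read from the data, passing the limit was not always enough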;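 further: cells exposed to compound for three days before fixation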
D1 allo mod: D1 dopamine receptor (human) allosteric modulation; P21728; B-score at 10 µM; HEK293 D1, CRE-luciferase, dopamine EC30 potentiation; actives deviate in either direction; hit rate 5.9% among 58,000;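 active means luminescence count or its row- and column-corrected plate score outside the 99.7% band of the plate's sample wells, on either side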
Target sequence (P21728 whole entry, looked up): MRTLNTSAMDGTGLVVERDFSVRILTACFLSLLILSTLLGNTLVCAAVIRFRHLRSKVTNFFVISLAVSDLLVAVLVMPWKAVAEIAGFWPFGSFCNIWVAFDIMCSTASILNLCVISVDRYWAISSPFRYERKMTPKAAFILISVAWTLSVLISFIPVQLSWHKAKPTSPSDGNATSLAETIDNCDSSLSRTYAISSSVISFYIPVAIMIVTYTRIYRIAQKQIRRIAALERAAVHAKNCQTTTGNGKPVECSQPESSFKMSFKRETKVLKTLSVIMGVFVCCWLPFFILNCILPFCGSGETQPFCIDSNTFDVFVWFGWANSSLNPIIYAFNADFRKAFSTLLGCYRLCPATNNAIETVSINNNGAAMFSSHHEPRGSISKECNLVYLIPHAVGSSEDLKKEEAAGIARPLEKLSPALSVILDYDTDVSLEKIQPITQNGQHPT
M1 antagonist: blocks the rat M1 muscarinic receptor response to acetylcholine; CHO-M1 cells, Fluo-4 calcium, ACh EC80 antagonist mode; active compounds read low; B-score at 10 µM; hit rate 3.4% among 64,000;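 active means calcium fluorescence response, raw or row-and-column corrected B-score, differing from the plate sample mean either way at a set confidence level, mostly lower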
WNV NS2B-NS3 inh: inhibitors of West Nile virus NS2B-NS3 protease. P06935. WNV NS2B-NS3 protease, fluorogenic substrate Ex360/Em465; active compounds read low. z-score (concentration not given with the values). hit rate 0.18% among 65,000; in the data active means z-score below about -3
M1 ag: activates the M1 muscarinic receptor; CHO-M1 cells, Fluo-4 calcium fluorescence, agonist mode; active compounds read high; B-score at 10 µM; hit rate 3% among 64,000;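 active means fluorescence rise, raw or as B-score row- and column-corrected plate score, outside the 99.7% band of its plate's samples, either direction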
M1 antag confirm: M1 muscarinic receptor (rat) antagonism, confirmed; shares compounds with M1 antagonist; CHO-M1 cells, Fluo-4 calcium, ACh EC80 antagonism; active compounds read low; calcium response (max-min fluorescence) at 10 µM; hit rate 43% among 1,700; AID 677;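 active means calcium response below the same-plate mean of wells given acetylcholine alone at its 80%-effect dose, minus 3 SD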
mGluR4 antag: acts on human mGluR4 in M1 antagonist selectivity test. AID 678. fluorescence response (max-min) at 10 µM. hit rate 0.9% among 1,700. shares compounds with M1 antagonist. CHO-mGluR4 calcium flux, Fluo-4 fluorescence, glutamate EC80; active compounds read low;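 active means fluorescence response below the plate's average for near-maximal glutamate wells, less 3 SD of those wells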;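 further: raw unnormalized fluorescence span taken in the window right after glutamate addition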
Numbers stand for hits; - = inactive; . = no result given.

SMILES	Htt clearance	D1 allo mod	M1 antagonist	WNV NS2B-NS3 inh	M1 ag	M1 antag confirm	mGluR4 antag
CCOC(=O)C1CCN(C(=O)c2cc3cc4cc(OC)ccc4nc3o2)CC1	-	-	-3.2	-	-	432	-
CCn1c(=NC(=O)c2ccc(S(=O)(=O)N3CCOCC3)cc2)sc2cccc(OC)c21	-	-	-1.75	-	-	-	-
CCN(CC)CCN(CC)Cc1ccccc1Br	-	-	-3.29	-	-	-	-
CN(CCCn1c(=S)[nH]c2ncccc2c1=O)Cc1ccccc1	.	.	-3.3	-	-	-	-
O=C(C1CC=CCC1)N1CCN(C(=O)C2CC=CCC2)CC1 (stereo not given)	-	.	.	.	.	.	.
CC1Cc2ccccc2C(=O)N1 (stereo not given)	-	-	-	-	-	.	.
O=C(CCc1nc2ccccc2[nH]1)Nc1ccccc1	.	-	-	-	-	.	.
Cc1cc(-n2c(SCCC#N)nnc2-c2cccnc2)ccc1Cl	.	-	-	-	-	.	.
Cc1c(NC(=O)CSc2ccc3c(c2)OCCO3)c(=O)n(-c2ccccc2)n1C	.	-	-	-	-	.	.
COC(=O)Nc1nc2c(s1)CCCC2	.	-	-3.1	-	-	-	-
Cc1ccc(S(=O)(=O)NC(CC(=O)N2CCc3ccccc32)c2ccco2)cc1 (stereo not given)	-	-	-4.41	-	-	-	-
CCN(CC)CCOc1ncnc2c1oc1ccccc12	.	-	-1.58	-	-	584	-
COC(=O)CSc1nc2cc(Cl)ccc2c(=O)n1C1CCCC1	-	-	-	-	-	.	.
COC(=O)c1cc(C(=O)OC)cc(N2C(=O)CC(NNC(=O)c3ccccc3Br)C2=O)c1 (stereo not given)	85	.	.	.	.	.	.
c1coc(CNc2nc(N3CCCCC3)nc3ccccc23)c1	.	-3.71	-1.49	-	-	-	-
c1cncc(C(c2nnnn2C2CCCC2)N2CCCC2)c1 (stereo not given)	-	-	-2	-	-	-	-
COc1cc2c(=O)n(Cc3ccccc3)c(=O)n(CC(=O)C(C)(C)C)c2cc1OC	.	-	-2.1	-	-	-	-
CSc1ccc(-c2nnn(Cc3ccc(C)cc3)n2)cc1	-	.	-5.4	-	-	-	-
Cc1nc(SCC(=O)Nc2ccc(N3CCOCC3)cc2)nc(C)c1C	-	.	.	.	.	.	.
C=CCOC(=O)COc1ccc2c(C)c(C)c(=O)oc2c1	.	-	-2.6	-	-	-	-
N#Cc1nc(-c2cccs2)oc1NCc1ccccc1Cl	-	.	-	-	-	.	.
COc1cc(C(=O)Nc2ccc(S(=O)(=O)Nc3cc(C)on3)cc2)cc(OC)c1OC	.	-	-	-	-	.	.
CCC1Oc2ccccc2N(CC(=O)NCCN2CCc3ccccc3C2)C1=O (stereo not given)	-	-	-1.7	-	-	583	-
Cc1ccc(Nc2nc(C(=O)N3CCC(C(=O)N4CCN(C)CC4)CC3)cs2)cc1	-	-	-	-	-	.	.
Cn1c(N2CCN(c3ccccn3)CC2)nc2c1c(=O)n(Cc1ccc(Cl)cc1)c(=O)n2C	.	.	-2.2	-	-	-	-
SMILES	Htt clearance	D1 allo mod	M1 antagonist	WNV NS2B-NS3 inh	M1 ag	M1 antag confirm	mGluR4 antag
Cc1ccnc(SCCn2c(Br)nc3c2c(=O)n(C)c(=O)n3C)n1	.	-	-	-	-	.	.
COC(=O)c1ccccc1NC(=O)N1CCN(C/C=C/c2ccccc2)CC1	-	-	-4.13	-	-	-	-
COc1ccc(N(CC(=O)NCc2cccs2)S(=O)(=O)c2cccnc2)cc1	-	-	-	-	-	.	.
CC(C)(C)NC(=O)CSc1ncnc2c1nnn2Cc1ccccc1Cl	.	-	-	-	-	.	.
Cc1cc(NC(=O)Cn2nnc3sc4c(c3c2=O)CCCC4)no1	-	-	-5	-	-	-	-
Cc1ccc2c(CC(=O)N3CCN(S(=O)(=O)c4ccc5c(c4)OCCO5)CC3)coc2c1	.	-	-	-	-	.	.
O=C(Nc1ccccc1C(=O)NCc1ccco1)NC1CCCCC1	-	-	-3.12	-	-	-	-
Cc1ccc(-c2nnc(N3CCN(C(=O)c4ccco4)CC3)c3ccccc23)cc1	.	-	-6.9	-	-	209	-
NC(=O)NCC12CC3CC(CC(C3)C1)C2	-	-	-2.9	-	-	-	-
COC(=O)COc1ccc2c(-c3ccc(OC)cc3)cc(=O)oc2c1	-	.	.	.	.	.	.
Cc1ccc(N2CC(c3nc4ccccc4n3C)CC2=O)cc1C (stereo not given)	.	-	-4.05	-	-	447	-
Cc1ccc(C(=O)N(c2c(C)n(C)n(-c3ccccc3)c2=O)C(C)C)cc1	-	.	.	.	.	.	.
CN(Cc1cc2ccccc2[nH]c1=O)S(C)(=O)=O	-	-	.	-	.	.	.
CCCS(=O)(=O)c1c(S(=O)(=O)CCC)c2ccccn2c1C(=O)OC	-	-	.	-	.	.	.
Cc1nc(NC(=O)CSc2ccccc2N)sc1C	.	-	-	-	-	.	.
Cc1nc(SCC(=O)c2ccccc2)c(C#N)c(-c2ccco2)c1C(=O)NCc1ccco1	.	.	-	-	-	.	.
CCc1ccc(NC(=O)Nc2cccs2)cc1	.	-	-2.31	-	-	-	-
CCOC(=O)CSc1nnc(NCC(=O)OC(C)C)c(=O)[nH]1	-	-	-2.2	-	-	-	-
O=C(c1ccco1)N1CCN(c2ccc(Cl)c(Cl)c2)CC1	.	-	-	-	-	.	.
O=C(c1oc(=O)c2ccccc2c1-c1ccccc1)N1CCN(C2CCCCC2)CC1	-	-	-6.6	-	-	349	-
CC(C)C(C)NC(=O)CSc1nc2scc(-c3ccco3)c2c(=O)n1-c1ccccc1 (stereo not given)	-	.	.	.	.	.	.
CSC1=NCCN1C(=O)c1c(F)cccc1F	-	-	-3.07	-	-	-	-
Cn1c(N2CCN(c3ccccn3)CC2)nc2c1c(=O)n(Cc1ccccc1Cl)c(=O)n2C	-	.	-	-	-	.	.
CCCOC(=O)C1=C(C)NC2=C(C(=O)CCC2)C1c1ccc(N(C)C)cc1 (stereo not given)	-	.	-8.2	-	-	248	-
CCOc1ccc2nc(N3CCC(C(=O)N4CCN(c5ccccn5)CC4)CC3)sc2c1	.	.	-2.38	-	-	-	-
O=C(O)CC(CNS(=O)(=O)c1ccccc1)c1ccccc1 (stereo not given)	.	-	-	-	-	.	.
O=C(COC(=O)C12CC3CC(CC(O)(C3)C1)C2)NC(=O)NCc1ccco1	.	-	-17	-	-	571	-
CCOC(=O)c1sc2nc(NC(=O)c3cccs3)sc2c1C	.	-	-	-	-	.	.
CCOC(=O)C1=C(C)NC2=C(C(=O)CCC2)C1c1ccc(N(C)C)cc1 (stereo not given)	.	-	-4.3	-	-	350	-
COC(=O)CSC1=C(C#N)C(c2cccc(F)c2)CC(=O)N1 (stereo not given)	-	-	-	-	-	.	.
